Reference: doi:10.1101/2024.03.05.583629

target: pT7_6His-AlfaTag-HOXD13 (human, UniProt P35453 263-343); assay: PADIT-seq; conditions: dsDNA, one strand shown
Sequence (P35453 263-343): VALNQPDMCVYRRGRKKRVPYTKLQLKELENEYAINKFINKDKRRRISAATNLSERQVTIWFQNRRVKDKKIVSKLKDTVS

In order of falling binding signal:
1. CTCGAGGATATCAAGATCTGGCCTCGGCTCGTTAAAAGGAACCTCTAGCTAGCCGACTCACTATAGGGATAATCGCCCTGAGCAAAGACC  3.05 ± 0.0768 log2FC
2. CTCGAGGATATCAAGATCTGGCCTCGGCATCGTAAAAGGAACCTCTAGCTAGCCGACTCACTATAGGGATAATCGCCCTGAGCAAAGACC  2.79 ± 0.0886 log2FC
3. CTCGAGGATATCAAGATCTGGCCTCGGCCCCTTAAAAGGAACCTCTAGCTAGCCGACTCACTATAGGGATAATCGCCCTGAGCAAAGACC  2.7 ± 0.0989 log2FC
4. CTCGAGGATATCAAGATCTGGCCTCGGCTCCATAAAAGGAACCTCTAGCTAGCCGACTCACTATAGGGATAATCGCCCTGAGCAAAGACC  2.64 ± 0.0916 log2FC
5. CTCGAGGATATCAAGATCTGGCCTCGGCGTTTTAATAGGAACCTCTAGCTAGCCGACTCACTATAGGGATAATCGCCCTGAGCAAAGACC  2.63 ± 0.0918 log2FC
6. CTCGAGGATATCAAGATCTGGCCTCGGCCTTTTAATTGGAACCTCTAGCTAGCCGACTCACTATAGGGATAATCGCCCTGAGCAAAGACC  2.53 ± 0.0779 log2FC
7. CTCGAGGATATCAAGATCTGGCCTCGGCGTTTTAATGGGAACCTCTAGCTAGCCGACTCACTATAGGGATAATCGCCCTGAGCAAAGACC  2.46 ± 0.0744 log2FC
8. CTCGAGGATATCAAGATCTGGCCTCGGCTTTTTAACAGGAACCTCTAGCTAGCCGACTCACTATAGGGATAATCGCCCTGAGCAAAGACC  2.05 ± 0.0793 log2FC
9. CTCGAGGATATCAAGATCTGGCCTCGGCTTTTTATGCGGAACCTCTAGCTAGCCGACTCACTATAGGGATAATCGCCCTGAGCAAAGACC  2.03 ± 0.081 log2FC
10. CTCGAGGATATCAAGATCTGGCCTCGGCGTTTTATTCGGAACCTCTAGCTAGCCGACTCACTATAGGGATAATCGCCCTGAGCAAAGACC  1.73 ± 0.0989 log2FC
11. CTCGAGGATATCAAGATCTGGCCTCGGCTGAATAAAAGGAACCTCTAGCTAGCCGACTCACTATAGGGATAATCGCCCTGAGCAAAGACC  0.859 ± 0.0895 log2FC
12. CTCGAGGATATCAAGATCTGGCCTCGGCTTTTTAGCAGGAACCTCTAGCTAGCCGACTCACTATAGGGATAATCGCCCTGAGCAAAGACC  0.699 ± 0.0959 log2FC
13. CTCGAGGATATCAAGATCTGGCCTCGGCCTTTTACTCGGAACCTCTAGCTAGCCGACTCACTATAGGGATAATCGCCCTGAGCAAAGACC  0.504 ± 0.0906 log2FC
14. CTCGAGGATATCAAGATCTGGCCTCGGCGTCCTAAAAGGAACCTCTAGCTAGCCGACTCACTATAGGGATAATCGCCCTGAGCAAAGACC  0.117 ± 0.0783 log2FC
15. CTCGAGGATATCAAGATCTGGCCTCGGCCTTTTAGTTGGAACCTCTAGCTAGCCGACTCACTATAGGGATAATCGCCCTGAGCAAAGACC  0.113 ± 0.0927 log2FC
16. CTCGAGGATATCAAGATCTGGCCTCGGCGTTTTAGGTGGAACCTCTAGCTAGCCGACTCACTATAGGGATAATCGCCCTGAGCAAAGACC  -0.0193 ± 0.12 log2FC
17. CTCGAGGATATCAAGATCTGGCCTCGGCCGACTAAAAGGAACCTCTAGCTAGCCGACTCACTATAGGGATAATCGCCCTGAGCAAAGACC  -0.753 ± 0.121 log2FC
18. CTCGAGGATATCAAGATCTGGCCTCGGCAGGCTAAAAGGAACCTCTAGCTAGCCGACTCACTATAGGGATAATCGCCCTGAGCAAAGACC  -0.781 ± 0.0984 log2FC
19. CTCGAGGATATCAAGATCTGGCCTCGGCTTTCCACGCGGAACCTCTAGCTAGCCGACTCACTATAGGGATAATCGCCCTGAGCAAAGACC  -0.793 ± 0.11 log2FC
